These results are taken from PubChem BioAssay (NCI).

Common to all, as to test: NCI-60 one-dose screen, 48 h (100 = growth as untreated, 0 = no growth, -100 = all killed)
The test system of test [1] is DU-145 prostate. As to conditions: 10 µM unless noted.
The test system of test [2] is K-562 leukemia. The following applies: 10 µM unless noted.
The subject of test [3] is MALME-3M melanoma. As to conditions: 10 µM unless noted.
For test [4], the system named is MDA-MB-231 breast. The following applies: 10 µM unless noted.
For test [5], the system named is SF-268 CNS. As to conditions: 10 µM unless noted.
The subject of test [6] is SF-295 CNS. The following applies: 10 µM unless noted.
Test [7] deals with SF-539 CNS. The following applies: 10 µM unless noted.
The subject of test [8] is UACC-257 melanoma. The following applies: 10 µM unless noted.
In test [9] the test system is M14 melanoma. As to conditions: 10 µM unless noted.
Test [10] relates to HCT-15 colon. As to conditions: 10 µM unless noted.
Test [11] concerns HT29 colon. As to conditions: 10 µM unless noted.
Test [12] relates to SNB-75 CNS. As to conditions: 10 µM unless noted.
Test [13] concerns SNB-19 CNS. The following applies: 10 µM unless noted.
Test [14] deals with U251 CNS. As to conditions: 10 µM unless noted.
Test [15] deals with PC-3 prostate. The following applies: 10 µM unless noted.
Test [16] has as its system SK-MEL-5 melanoma. As to conditions: 10 µM unless noted.
Test [17] concerns UACC-62 melanoma. The following applies: 10 µM unless noted.
Test [18] has as its system LOX IMVI melanoma. As to conditions: 10 µM.
In test [19] the test system is SK-MEL-28 melanoma. As to conditions: 10 µM unless noted.
The test system of test [20] is RXF 393 renal. The following applies: 10 µM unless noted.

The structures appear in SMILES notation. This is part of a sample that, as a whole, favours compounds with a hit. Of some 83,000 tested, about 20% had one in any assay.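 Note: values are percent growth. 100 is the growth of untreated cells, values between 100 and 0 indicate rising inhibition; between -100 and 0 indicates cell death.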 Unmarked numbers belong to inactive results. Calls of active or inactive are those of the source. The calls were made as follows: active = growth percent below 10; inactive = the rest.

For the compound `CCCCSc1nc(Nc2ccc(C(C)=O)cc2)c(C#N)c(-c2ccc(OC)cc2)n1`, the growth in test [1] was 88.5%; in test [2], 69.6%; in test [3], 77.2%; in test [4] it was 60.6%; in test [5], 63.1%; in [6] it was 47.6%. The growth in [7] was 25.9%; in test [8] it was 104%; in test [9] it was 91.8%; in [10] it was 74.9%; in [11] it was 78.5%; in test [12], 93%. Besides, the growth was 61.8% in [13]; 10.2% in test [14]; 90.8% in test [15]; 90.1% in test [16]; 96.2% in test [17]; 39.7% in [18]. The growth in test [19] is 91%.

For the compound `O=C(O)c1cccc(-c2ccc(/C=N/NC(=O)c3[nH]c4ccc(Br)cc4c3-c3ccccc3)s2)c1`, the growth in [1] was 55.6%; in test [2], 19.8%; in [3], 57.9%; in test [20] it was -2.3% (active); in [5], 39%; in [6], 15.6%. The growth is 16.1% in [7]; 85.5% in [8]; 47.9% in [9]; 17.4% in [10]; 69% in test [11]; 29.6% in test [12]. For the same compound, the growth in test [13] was 26.2%; in [14] it was 27%; in test [15], 56.9%; in test [16], 30.1%; in test [17], 19.5%; in [19], 44.2%.

As to `O=C(/C=C/c1ccc(-c2ccccc2)cc1)c1nc2ccccc2n1Cc1ccc(F)cc1`, the growth in test [1] was 54.4%; in test [2], 21.7%; in test [3] it was 0% (active); in test [20] it was 13.6%; in test [5], 62.4%; in test [6] it was 40.4%. Further, the growth in [7] was -15.9% (active); in test [8], 49.5%; in test [9] it was 39.6%; in test [10], 22.8%; in test [11], 9.19% (active); in test [12], 49.2%. Besides, the growth in test [13] was 44.6%; in test [14], 32.5%; in test [15], 47.6%; in [16], 47.9%; in test [17], 38.2%; in test [19], 28.4%.

As to `O=c1oc2ccccc2cc1-c1csc(N=Nc2c(O)[nH]c3ccc(Cl)cc23)n1`, the growth in test [1] was 98%; in test [2], 104%; in [3] it was 96.2%; in [4], 113%; in test [5] it was 82.1%; in [6] it was 87.9%. The growth in test [7] was 94.2%; in [8] it was 104%; in [9], 109%; in test [10], 98.8%; in [11], 107%; in test [12], 98.1%. The growth in test [13] was 89.7%; in test [14], 101%; in [15], 108%; in test [16], 98.7%; in test [17] it was 92%; in test [18], 100%. Besides, the growth in test [19] was 109%.

Turning to `Cc1sc2c(c1C)C(c1ccc(Cl)cc1)=N[C@@H](CC(=O)NCCCCCNC(=O)COc1ccc(C3CCC(=O)NC3=O)cc1)c1nnc(C)n1-2` (stereo partly specified), the growth in [1] is 88.5%; in [2], 28.4%; in test [3], 13%; in test [4], 5.01% (active); in test [20], 45.3%; in test [5], 65.4%. The growth in test [6] was 9.91% (active); in [7], 23.1%; in test [8], 49.3%; in test [9], 17.6%; in test [10], 33%; in test [13], 23.8%. Besides, the growth in [14] was 45.2%; in test [15], 11.3%; in test [16], -13.4% (active); in test [17] it was 3.07% (active); in test [18] it was 11.3%; in test [19], 48.3%.

Regarding `CC1=C(C(=O)c2ccccc2)C(c2cccc(Cl)c2Cl)n2c(nc3ccccc32)N1` (stereo unspecified), the growth in test [1] was 58.1%; in test [2], 61.4%; in test [3], 57.9%; in [20] it was 42.8%; in [5] it was 43.6%; in [6] it was 63.3%. For the same compound, the growth was 16.6% in test [7]; 76.2% in test [8]; 81.8% in [9]; 68.7% in test [10]; 54.6% in [11]; 43% in test [12]. The growth in test [13] is 39.3%; in test [14], 16.9%; in [15], 45%; in test [16], 54.5%; in test [17] it was 36.6%; in [19], 90.2%.

For the compound `C=C1CC[C@@H]2[C@]3(C)COC(c4cn(-c5ccccc5)nc4-c4ccccc4)O[C@@H]3CC[C@@]2(C)[C@@H]1C/C=C1/C(=O)OC[C@H]1O` (stereo partly specified), the growth was 8.33% (active) in test [1]; -29.9% (active) in test [2]; -90.2% (active) in test [3]; -90.8% (active) in [20]; 8.39% (active) in [5]; -97.5% (active) in test [6]. Moreover, the growth in test [7] is -98.6% (active); in test [8], -77.2% (active); in test [9] it was -80.4% (active); in test [10], -87% (active); in test [11], -70.4% (active); in test [12], -18.8% (active). Also, the growth in test [13] is -60.8% (active); in [14], -88.5% (active); in [15] it was -26.8% (active); in test [16] it was -100% (active); in [17] it was -93.8% (active); in [19], -84.2% (active).

Turning to `COc1ccc(/C=C2\C(=O)Nc3ccc(Cl)cc32)cc1OCc1ccccn1`, the growth is 57.5% in test [1]; 51.6% in test [2]; 38.2% in test [3]; 2.03% (active) in test [20]; 44% in test [5]; 38.4% in test [6]. Further, the growth in test [7] is -9.35% (active); in [8], 72.6%; in [9], 52.8%; in test [10] it was 59.9%; in test [11], 76.5%; in test [12], 38.1%. The growth in test [13] was 42.4%; in test [14], -5.73% (active); in test [15], 38.3%; in test [16], 52.4%; in [17], 20.7%; in test [19] it was 68%.
